# Only some compounds are listed: those with a hit (about 1.3% of all), similar ones and a draw of the others.
# PrP UTR inh: inhibition of PrP 5' UTR reporter expression; inhibition, % (test concentration not listed); 340,000 compounds, 0.35% hits; cell-based PrP 5' UTR mRNA reporter, plate reader; in the data active means inhibition above about 52%; further: 0 = median of the neutral control wells
# UGM FP inh: M. tuberculosis UGM enzyme inhibitors, primary screen, biochemical, fluorescence polarization, single point | AID 504406, 2011 | UDP-galactopyranose mutase (Mycobacterium tuberculosis (strain ATCC 25618 / H37Rv)), … | 320,000 compounds, 0.06% hits | purified UGM, fluorescence polarization probe displacement | inhibition, % at 10 µM; in the data active means inhibition above about 10%, passing the limit was not always enough
# RecA intein inh: Mtb RecA intein splicing inhibitors, primary screen, biochemical, fluorescence, HTS; cell-free RecA intein splicing; inhibition, % (concentration not given with the values); 290,000 compounds, 0.75% hits; in the data active means inhibition above about 30%;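 further: 0% = vehicle wells and 100% = reference inhibitor control wells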
# Target sequence (P9WHJ3 whole entry, looked up): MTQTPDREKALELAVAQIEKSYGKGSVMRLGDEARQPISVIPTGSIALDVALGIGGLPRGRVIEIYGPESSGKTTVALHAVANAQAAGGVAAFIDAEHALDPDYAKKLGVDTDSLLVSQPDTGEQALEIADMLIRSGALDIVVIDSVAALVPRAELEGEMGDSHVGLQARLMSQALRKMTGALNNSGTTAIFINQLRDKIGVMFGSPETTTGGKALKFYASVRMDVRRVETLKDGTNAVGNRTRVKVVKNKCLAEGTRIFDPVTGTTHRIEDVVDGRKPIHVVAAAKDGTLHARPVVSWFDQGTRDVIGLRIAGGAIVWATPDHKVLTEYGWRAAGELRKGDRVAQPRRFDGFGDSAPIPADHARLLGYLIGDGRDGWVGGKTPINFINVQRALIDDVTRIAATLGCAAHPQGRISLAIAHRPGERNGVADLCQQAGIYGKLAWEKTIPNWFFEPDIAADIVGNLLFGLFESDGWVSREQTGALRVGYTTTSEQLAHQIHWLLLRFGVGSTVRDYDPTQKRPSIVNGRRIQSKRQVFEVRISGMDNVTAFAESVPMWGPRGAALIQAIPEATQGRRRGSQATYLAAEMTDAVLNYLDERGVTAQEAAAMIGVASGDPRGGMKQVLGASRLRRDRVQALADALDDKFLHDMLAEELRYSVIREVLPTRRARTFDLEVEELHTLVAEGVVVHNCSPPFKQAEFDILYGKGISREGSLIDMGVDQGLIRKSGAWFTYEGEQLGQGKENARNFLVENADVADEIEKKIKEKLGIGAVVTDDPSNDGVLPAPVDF
# BJeLR viability: MLPCN primary cell-based screen for lethality selective to Ras in HRASV12 cells. BJeLR (HRASV12) viability, CellTiter-Glo ATP luminescence, 48 h. inhibition, % (test concentration not listed). 300,000 compounds, 0.17% hits; in the data active means inhibition above about 50%
# FadD28 binding: inhibitors of FadD28 bisubstrate probe binding, primary screen, biochemical, fluorescence polarization, single point | inhibition, % at 12.5 µM | 360,000 compounds, 0.22% hits; in the data active means inhibition above about 8.5%, passing the limit was not always enough
# Rv3671c inh: Rv3671c serine protease inhibitors, primary screen, biochemical, fluorescence polarization, M. tuberculosis H37Rv. P9WHR9. inhibition, % at 5.96 µM. 320,000 compounds, 0.048% hits; in the data active means inhibition above about 38%;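 further: extracellular domain of Rv3671c used as enzyme; 0% = enzyme with DMSO and 100% = no enzyme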
# GFP chromophore: counter-screen: blocks GFP chromophore formation, dose response, counter-screen, biochemical, fluorescence, homogeneous; cell-free GFP chromophore formation; 2,100 compounds, 83% hits; EC50, µM; shares compounds with RecA intein inh; call rule not given here
# The depositor's hits bear a star; . = not tested or not shown.
SMILES,PrP UTR inh,UGM FP inh,RecA intein inh,BJeLR viability,FadD28 binding,Rv3671c inh,GFP chromophore
COC(=O)CC1(c2cccc3ccccc23)C(=O)c2ccccc2C1=O,-14,0,42*,8,-16,6,6.6*
COC(=O)[C@@H]1C[C@]2(OC(=O)c3ccccc3)C=CC(=O)C[C@@H]2N1C(=O)OCc1ccccc1,-1,3,56*,-8,-3,-3,32*
CC(C)NC(=O)Nc1nnc([C@H]2C[C@H](O)[C@@H](CO)O2)s1,.,.,.,.,0,.,.
O=S(=O)(NCc1ccccn1)c1ccccn1,-15,0,-2,13,-1,5,.
Cc1[nH]nc2c1C(c1ccc(OC(=O)c3ccco3)cc1)C(C#N)=C(N)O2 (configuration not stated),4,2,74*,2,1,-1,33*
CCOC(=O)c1cnc(N)nc1C(F)(F)F,-21,4,61*,1,-4,-1,>38
COC(=O)c1ccc(C(=O)OC)c(-n2c(=O)c3ccccc3c3ccccc3c2=O)c1,-15,0,40*,-3,-1,-11,25*
Cc1ccc(S(=O)(=O)NC(=O)C2(C)CCN2C(=O)c2ccccc2)cc1 (configuration not stated),.,.,.,.,-4,.,.
CC(C)CC1C(C#N)=C(N)Oc2n[nH]c(-c3cccs3)c21 (configuration not stated),7,3,86*,-6,-3,-5,>38
Cc1ccc(C(=O)NCC(=O)Nc2cc(C)ccn2)cc1,-58,-2,-4,7,-4,-3,.
CN1CCN(c2cc(N3CCN(C(=O)c4ccco4)CC3)c3c4c(onc24)-c2ccccc2C3=O)CC1,-36,0,5,9,1,3,.
COc1cc2c(cc1O)C[C@H]1NCCc3cc4c(c-2c31)OCO4,-15,1,1,20,-1,-1,.
CCCc1[nH][nH]c(=O)c1C(c1ccccc1)C(C#N)C#N (configuration not stated),-21,3,62*,-20,-4,9,20*
O=[N+]([O-])c1ccc(Oc2ccc(F)cc2)c2ccncc12,12,2,67*,1,-2,1,32*
CCOc1ccccc1N1CCN(C(=O)c2ccc(-c3ccc(OC(C)=O)cc3)cc2)CC1,-22,-3,31*,1,0,3,>38
O=C(Nc1ccccc1Cl)c1c(F)c(F)c(F)c(F)c1F,-3,-1,3,0,-2,7,.
CCC(c1nc2ccccc2[nH]1)N(C(=O)C1=NNC(=O)CC1)c1ccccc1 (configuration not stated),.,.,.,.,-4,.,.
O=c1[nH]cc(O)c(=O)[nH]1,-17,2,89*,-9,-4,5,15*
CC1=Nc2cccc3cccc(c23)N1C,-8,-1,78*,-9,-2,-6,>38
Cc1[nH][nH]c(=O)c1C(c1ccc(-c2cccc(C(=O)O)c2)o1)c1c(C)[nH][nH]c1=O,-19,2,.,2,-1,-109,.
COc1ccc(-c2cc(=O)n(-c3ccc([N+](=O)[O-])cc3)[nH]2)cc1,-7,1,90*,-9,2,-142,5.4*
CCOC(=O)C1=CCN(S(=O)(=O)c2ccccc2Cl)C1c1cccc(F)c1 (configuration not stated),.,.,.,.,0,.,.
O=C(Nc1ccc(Cl)cc1)c1ccc2sc([C@@H]3O[C@H](CO)[C@@H](O)[C@H]3O)nc2c1,.,.,.,.,-1,.,.
NS(=O)(=O)c1cccc(NC(=O)COC(=O)CCC2CCCC2)c1,-77,-1,.,.,1,4,.
Cc1cc(F)ccc1-c1cc(C(=O)NCc2ccco2)[nH]n1,.,.,.,.,-1,.,.
Cc1ccc(C(C(=O)NC(C)(C)C)N(Cc2cccnc2)C(=O)C(=O)NC2CCCCC2)o1 (configuration not stated),-23,1,0,5,-1,2,.
COc1cc(/C=C2/SC(=S)N(Cc3ccccc3)C2=O)ccc1OCC(=O)O,-5,-2,37*,-6,0,-24,33*

# Compound activity deposited in PubChem BioAssay by several laboratories.
